# How the values were obtained:
# Test in all cases: PBM binding z-score (relative to random genomic background probes); higher = stronger binding; sequences stand for … in GC…GCGATTGACAGCGTAGAATGAAGG
# [1] = tested on: FXR:RXRa (NR concentration 270 nM, RXRa partner concentration 90 nM)
# In short: (§1)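 Ligand-free nuclear receptor dimers were bound for 1 h to custom Agilent 4×180K protein-binding microarrays. Detection used antibodies against each partner (one per run). Binding z-scores rest on regression-normalized fluorescence, with random background probes as the reference.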
# [2] = tested on: LXRa:RXRa (NR concentration 270 nM, RXRa partner concentration 90 nM)
# In short: as §1
# [3] = tested on: LXRa homodimer (NR concentration 270 nM)
# In short: as §1
# [4] = tested on: LXRb:RXRa (NR concentration 270 nM, RXRa partner concentration 90 nM)
# In short: as §1
# [5] = tested on: LXRb homodimer (NR concentration 270 nM)
# In short: as §1
# [6] = tested on: PPARa:RXRa (NR concentration 270 nM, RXRa partner concentration 90 nM)
# In short: as §1
# [7] = tested on: PPARg:RXRa (NR concentration 180 nM, RXRa partner concentration 90 nM)
# In short: as §1
# [8] = tested on: PPARg:RXRa 270nM:90nM, anti-RXR (NR concentration 270 nM, RXRa partner concentration 90 nM)
# In short: as §1
# [9] = tested on: PPARg:RXRa 30nM:10nM, anti-RXR (NR concentration 30 nM, RXRa partner concentration 10 nM)
# In short: as §1
# [10] = tested on: PPARg:RXRa 90nM:30nM, anti-RXR (NR concentration 90 nM, RXRa partner concentration 30 nM)
# In short: as §1
# [11] = tested on: PPARg:RXRa DBDmut IVT, anti-RXR (DBD mutation: RXRa K156A/R161A, NR concentration 270 nM, RXRa partner concentration 90 nM)
# In short: as §1
# [12] = tested on: PPARg:RXRa IVT, anti-PPARg (NR concentration 270 nM, RXRa partner concentration 90 nM)
# In short: as §1
# [13] = tested on: PPARg DBDmut:RXRa IVT, anti-PPARg (DBD mutation: PPARg1 K132A/R137A, NR concentration 270 nM, RXRa partner concentration 90 nM)
# In short: as §1
# [14] = tested on: PPARg DBDmut IVT, anti-PPARg (DBD mutation: PPARg1 K132A/R137A, NR concentration 270 nM)
# In short: as §1
# [15] = tested on: PPARg homodimer (NR concentration 180 nM)
# In short: as §1
# [16] = tested on: PXR:RXRa (NR concentration 270 nM, RXRa partner concentration 90 nM)
# In short: as §1
# [17] = tested on: PXR homodimer (NR concentration 270 nM)
# In short: as §1
# [18] = tested on: RARa:RXR (NR concentration 270 nM, RXRa partner concentration 90 nM)
# In short: as §1
# [19] = tested on: RARa homodimer (NR concentration 270 nM)
# In short: as §1
# [20] = tested on: RARb:RXRa (NR concentration 270 nM, RXRa partner concentration 90 nM)
# In short: as §1
Sequence,PBM binding z-score [1],PBM binding z-score [2],PBM binding z-score [3],PBM binding z-score [4],PBM binding z-score [5],PBM binding z-score [6],PBM binding z-score [7],PBM binding z-score [8],PBM binding z-score [9],PBM binding z-score [10],PBM binding z-score [11],PBM binding z-score [12],PBM binding z-score [13],PBM binding z-score [14],PBM binding z-score [15],PBM binding z-score [16],PBM binding z-score [17],PBM binding z-score [18],PBM binding z-score [19],PBM binding z-score [20]
TGTCAAAGTTCAAAGGTAACGTAGGTATCCACAC,6.64,6.44,4.15,4.46,1.58,5.79,8.31,7.65,4.86,7.25,0.105,4.5,1.01,1.42,2.88,5.78,3.36,6.75,1.57,5.06
TTACCAAGGTGATCTGAGGTCGTTGATCCAACTC,1.9,3.07,0.554,1.78,-0.164,1.78,0.169,0.846,0.216,0.651,0.904,1.97,0.232,-0.0515,1.46,5.06,1.41,2.02,0.209,1.55
CGTCAAAGTTCAACTAAGATAACGTAAAGCACGC,6.92,6.3,4.03,4.14,2.68,5,4.94,5.19,2.56,4.27,0.308,2.03,1.72,2.53,4.35,4.78,3.71,4.27,2.93,5.08
CAAACTAGGTCACGGGAAGGTCAAAGTCCGCATG,6.63,5.83,4.52,5.56,0.929,6.51,10.1,7.81,6.78,7.95,8.72,9.17,2.85,3.73,5.61,5.97,1.41,7.17,1.78,5.43
CGTCCAAGGTCAGAGAAGTCAGTGAATGCCGAGT,4.48,2.9,0.222,2.17,-0.0616,3.73,1.89,2.54,0.704,1.5,2.46,2.18,-0.292,-0.903,1.38,2.55,0.728,2.86,0.262,4.68
ACTAGCAGGCCAAGTATGGGTCACTCAAACAAAG,0.0234,0.143,-0.148,0.932,-0.854,1.74,0.661,0.755,-0.094,0.375,1.16,1.82,-0.278,-0.249,0.52,0.911,-0.49,1.85,-0.747,1.58
TAGGCTAGGTCATTCAGGGGCCAGTATAGAAAGC,5.03,3.64,0.726,2.79,1.32,3.63,2.37,2.47,0.608,1.64,2.09,3.13,1.07,0.104,3.69,2.64,0.0687,3.93,0.404,4.12
TCATATAGGTAAATGCTAGGTGAAAGGCCGATCT,0.626,1.07,0.239,0.994,0.0512,1.93,1.81,3.17,3.62,3.95,3.92,2.61,1.09,0.912,1.13,0.776,0.428,1.1,1.3,0.655
TCATATAGGTAAACAGGTGAAACTCCGTAAGTTA,0.937,1.06,0.143,0.976,-0.264,2.64,2.96,3.47,4.07,3.7,5.13,4.56,1.07,1.38,1.21,0.711,0.237,1.28,0.733,0.76
TATACAGGGTCAAAGGCCTGAGTACGAATGTCGA,7.13,6.36,2.31,4.5,2.28,5.81,6.92,6.47,3.45,5.74,2.08,4.32,3.81,3.06,4.01,3.86,0.321,5.15,1.29,4.2
CCGACTGGGGCATAAGGTAACCATAAGCCAGCCC,0.215,0.187,-0.284,-0.112,-1.47,1.08,2.79,3.22,1.32,3.24,2.94,2.7,-0.714,-0.986,0.375,-0.534,-0.805,0.0245,-0.0601,0.594
GCGACTGGGGCAAAGCAGGTTACTATAAGGTTGG,0.109,0.31,-0.478,0.342,-0.602,1.4,1.31,1.5,0.185,1.06,4.62,3.88,0.068,-0.036,0.617,0.375,-0.473,0.949,-0.471,0.879
ATCTATAGGTAAAGATAGTTCAGTGAATGCAAAT,0.466,5.29,0.591,1.55,0.423,0.82,1.09,0.484,0.425,0.604,1.2,1.29,0.937,1.26,0.82,1.65,0.751,0.916,0.797,0.78
TCTAGCATGCCAGAGGGTCACTCAAGAGGTACGG,0.892,0.929,-0.463,1.43,-1.1,2.5,1.02,1.69,1.89,1.76,0.74,0.403,-0.182,-1.1,0.757,1.74,-0.449,2.86,-0.513,2.11
AGAACGAGGGCACGCTGAGTGGATAGCAGAGTAG,0.65,0.494,-0.357,-0.0395,-1.03,1.77,1.99,1.64,0.26,1.29,4.13,3.9,0.715,0.00545,0.149,0.143,-0.338,0.776,-0.364,2.42
